# Whole data set: some 39,000 sequences, median “fluorescence intensity (a.u.)” near 4,300, cut for the highest 2% near 39,000. This excerpt belongs to a sample that is enriched for the highest values.
# Target: T1, OsSMF1 (Oryza sativa, UniProt Q6ZLB0 1-436)
# T1 sequence: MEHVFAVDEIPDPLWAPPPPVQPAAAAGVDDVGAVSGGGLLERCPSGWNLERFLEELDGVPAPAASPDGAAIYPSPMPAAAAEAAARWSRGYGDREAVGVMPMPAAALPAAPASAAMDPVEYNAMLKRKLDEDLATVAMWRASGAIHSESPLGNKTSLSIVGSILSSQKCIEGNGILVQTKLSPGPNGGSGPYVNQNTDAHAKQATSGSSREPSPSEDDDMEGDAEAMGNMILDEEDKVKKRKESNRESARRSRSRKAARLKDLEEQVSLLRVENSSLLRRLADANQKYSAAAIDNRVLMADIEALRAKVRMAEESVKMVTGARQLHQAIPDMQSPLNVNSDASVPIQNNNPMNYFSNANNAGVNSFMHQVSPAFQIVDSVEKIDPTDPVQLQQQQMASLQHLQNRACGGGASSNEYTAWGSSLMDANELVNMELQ
# Assay: protein-binding microarray (RPBM); PBS, 2% BSA, 51.3 ng/ul salmon testes DNA, 50 uM zinc acetate, 200 nM TF, 25 C, 1 h; high values mean tight binding
# Conditions: protein: recombinant; tags: N-terminal polyhistidine and DsRed monomer fusion (pET32a); chain copies: 2; label: CyDye5-dUTP incorporated in the synthesized complementary strand; 3' TTTTT single-stranded linker to array surface; dsDNA, one strand shown
# Procedure, shortened: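 An Axon 4000B scanner gave the binding signal as per-feature fluorescence intensity in arbitrary units. This followed washing of a custom Agilent array that had been incubated for 1 h at 25 °C with 200 nM protein in PBS, 2% BSA, salmon testes DNA and 50 µM zinc acetate. The proteins were transcription factors fused at the N-terminus to polyhistidine and DsRed, expressed in E. coli BL21-CodonPlus and purified on Ni–NTA.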
row,Sequence,binding signal
1,TGCATAAGGATAATCCGGTCGTCAGCAAACAATGCATTCACGGAGTCACCTAGTGCAG,3450 fluorescence intensity (a.u.)
2,GGTTTTAGCTGACGTGGCGCCTACGTGACAGTGTTGACCCCGGAGTCACCTAGTGCAG,32700 fluorescence intensity (a.u.)
3,CCCTTGTCCATCCGCCAACGCCACGTCACCTCCTCCGCTACGGAGTCACCTAGTGCAG,52100 fluorescence intensity (a.u.)
4,CATCGAGAGGCTCCCGAGCATGGCCGAGATCGCCGAGGAGCGGAGTCACCTAGTGCAG,3500 fluorescence intensity (a.u.)
5,TTGAACCCCGTGTACATCAACAAACCACGTGTCCATCAAGCGGAGTCACCTAGTGCAG,6220 fluorescence intensity (a.u.)
6,GTTTAGATGGTGGTTTTGGCTGACGTGTCACCTACGTGGCCGGAGTCACCTAGTGCAG,24200 fluorescence intensity (a.u.)
7,CACGTGTACAAGGGCAAAGCGCAACACCGACCCGAGTCCACGGAGTCACCTAGTGCAG,39300 fluorescence intensity (a.u.)
8,GCCCGGAAGCTAGCGCCTCGTCGACTTGGGCGGCGGCTGACGGAGTCACCTAGTGCAG,18000 fluorescence intensity (a.u.)
9,TGATTGTTTAACCAAAATATATGCAATTGACTAAGCAAAACGGAGTCACCTAGTGCAG,3220 fluorescence intensity (a.u.)
10,ATGCATCTAAGCATATTAGCTATATACCACATCATTTTCACGGAGTCACCTAGTGCAG,4780 fluorescence intensity (a.u.)
11,TGCCGCCGCCGTCGTCACCGTCGCCGCCTCCGTGCTCATGCGGAGTCACCTAGTGCAG,6030 fluorescence intensity (a.u.)
12,GATTTTATTCGACGTGTCAGCTGACTCAGATGGTCGGTAGCGGAGTCACCTAGTGCAG,39100 fluorescence intensity (a.u.)
13,CCCGCCGTCGCCGGGGAAGACGACACGCCCGCCGTCCTTGCGGAGTCACCTAGTGCAG,3580 fluorescence intensity (a.u.)
14,CAACATTAGCAATTAAAATTGCGGGTTATTTGTAAAAGTCCGGAGTCACCTAGTGCAG,32000 fluorescence intensity (a.u.)
15,TACCAGTGTCACGCAGTGACGCAATGGATCATGCTATCCACGGAGTCACCTAGTGCAG,4450 fluorescence intensity (a.u.)
16,GGGCCAAAACAAAGCCAGCGTGCAACCCTCGACAAAGCACCGGAGTCACCTAGTGCAG,4110 fluorescence intensity (a.u.)

row,Sequence,binding signal
1,CATCATGTCCTATCTGAACTGTTACAACCACGACGTAGTACGGAGTCACCTAGTGCAG,3320 fluorescence intensity (a.u.)
2,GGGCAGATCCGGCGCCCGACGCCGGCGGATCCGCCGTCGTCGGAGTCACCTAGTGCAG,32500 fluorescence intensity (a.u.)
3,GCAATTCACTCCAGTTCACTTTGCCAGCTTGTCTCTCTGACGGAGTCACCTAGTGCAG,3520 fluorescence intensity (a.u.)
4,CTTGCCTCCGCCCATAAATACCACCCGCATTGGCGTTCAGCGGAGTCACCTAGTGCAG,50900 fluorescence intensity (a.u.)
5,CTGCCCAACAAAGTCCAGAAACTTCACGACATTCAATTGCCGGAGTCACCTAGTGCAG,22600 fluorescence intensity (a.u.)
6,TCCCTTGACGGTTTTGGCTGACGTGGCGCCTAGGTGGCTACGGAGTCACCTAGTGCAG,30000 fluorescence intensity (a.u.)
7,TGACATAGAGAGTGATCACAAGCGAAATATTTATTCGGAACGGAGTCACCTAGTGCAG,48300 fluorescence intensity (a.u.)
8,ACCTGTATTTGTCATTATTTAGTGGACTCTGCTTAGTTCTCGGAGTCACCTAGTGCAG,3390 fluorescence intensity (a.u.)
9,CCCTTCGTCGACACGCACCCCTGACCTCATATTTTCGCTTCGGAGTCACCTAGTGCAG,5650 fluorescence intensity (a.u.)
10,CTACTGACACGTAGGTGCCACCATGGCATGCCACGTCAGCCGGAGTCACCTAGTGCAG,61500 fluorescence intensity (a.u.)
11,AACTAATGAATAGTGTGACGTATTGCCGAAATTTCTCAACCGGAGTCACCTAGTGCAG,7380 fluorescence intensity (a.u.)
12,CCCTAGCCCTCGCCCTGGTCCGTCCGGCGTGGCGCGCGCTCGGAGTCACCTAGTGCAG,5150 fluorescence intensity (a.u.)
13,TAGTCCAATCCATCGTGTTTCCACGTGGCGACCCAACCCCCGGAGTCACCTAGTGCAG,40000 fluorescence intensity (a.u.)
14,CTCTCCTCTCCTCTTGGTGATGACTGATCGATGACCACCACGGAGTCACCTAGTGCAG,4680 fluorescence intensity (a.u.)
15,ATGGTTAGCATTAATCACTAATCACGTCATCATTAGTGCTCGGAGTCACCTAGTGCAG,4040 fluorescence intensity (a.u.)
16,GCTCTCGCTGACGCTGCCGCTCCGCCTGCCTCCGCCCGCGCGGAGTCACCTAGTGCAG,3900 fluorescence intensity (a.u.)

# From article PMC7819943, “Rice protein-binding microarrays: a tool to detect cis-acting elements near promoter regions in rice”
